Experimental data taken from PubChem BioAssay (NCATS).
Inconclusive results are not listed. A number with no mark means an inactive call. Calls of active or inactive are those of the source. The call rests on the fitted dose curve; in most records, active means well fitted curve in the direction sought with a large enough effect; inconclusive means small, poorly fitted or top-dose-only effect, or another doubt; inactive means no such curve, though single readings can be large; an effect the other way counts as inactive or inconclusive.

Target: DNA repair nuclease/redox regulator APEX1 (Homo sapiens) (UniProt P27695)
Sequence (P27695 whole entry, looked up): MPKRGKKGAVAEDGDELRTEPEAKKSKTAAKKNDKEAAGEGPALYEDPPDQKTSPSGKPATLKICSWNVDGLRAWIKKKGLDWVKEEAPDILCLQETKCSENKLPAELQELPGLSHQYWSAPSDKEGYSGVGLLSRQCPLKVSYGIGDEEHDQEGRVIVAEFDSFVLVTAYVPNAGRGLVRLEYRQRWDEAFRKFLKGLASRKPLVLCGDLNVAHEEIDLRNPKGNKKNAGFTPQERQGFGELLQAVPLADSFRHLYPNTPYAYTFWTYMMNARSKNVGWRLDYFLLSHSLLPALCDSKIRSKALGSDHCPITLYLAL
Assay: qHTS Validation Assay for Inhibitors of the Human Apurinic/apyrimidinic Endonuclease 1 (APE1) (AID 1705;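 further: TAMRA fluorescence gain over two minutes as APE1 cuts a quenched THF abasic duplex; on the % scale 0 is the no-effect control and ±100 the full control effect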)
Conditions: purified APE1 endonuclease activity, fluorescence, titration; series mostly up to 57.1 µM; activity change, negative = inhibition: at the top concentration
Method in brief: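 Fluorogenic double-stranded THF abasic-site substrate (5'-TAMRA/3'-BHQ-2), 50 nM final. Enzyme preincubated with compound 15 min at room temperature, then substrate added. Kinetic fluorescence (ex 525/em 598 nm) read three times at 60 s intervals; activity taken as third-minus-first read difference.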
With CC(=O)[C@H]1CC[C@H]2[C@@H]3CCC4=CC(=O)CC[C@]4(C)[C@H]3CC[C@]12C the “activity change, negative = inhibition” value was 1.1%. With NC(=O)c1cccc(N)c1 the “activity change, negative = inhibition” value was -3.26%. In the case of Cc1ccc(S(=O)(=O)N[C@@H](Cc2ccccc2)C(=O)CCl)cc1, the “activity change, negative = inhibition” value is reported as -10.3%. With CC(C)(C)NC(=O)[C@H]1CC[C@H]2[C@@H]3CC[C@H]4NC(=O)C=C[C@]4(C)[C@H]3CC[C@]12C the “activity change, negative = inhibition” value was 2.49%. For COc1cc2ncnc(Nc3cccc(Cl)c3)c2cc1OC, the “activity change, negative = inhibition” value was -14.2%.

Target: Endonuclease 4 (Escherichia coli (strain K12)) (UniProt P0A6C1)
Assay: Counterscreen for APE1 Inhibitors: qHTS Validation Assay for Inhibitors of Endonuclease IV (AID 1708); further: on the % scale 0 is the no-effect control and ±100 the full control effect
Conditions: E. coli endonuclease IV, DNA cleavage fluorescence; series mostly up to 57.1 µM; activity change, negative = inhibition: at the top concentration
Method in brief: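 Concentration-response counterscreen run identically to the APE1 assay: 15 min room-temperature preincubation of 2 nM enzyme with compound, reaction started with 50 nM quenched abasic DNA, progress taken from kinetic fluorescence.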
In the case of CC(=O)[C@H]1CC[C@H]2[C@@H]3CCC4=CC(=O)CC[C@]4(C)[C@H]3CC[C@]12C, the “activity change, negative = inhibition” value is reported as -10.4%. In the case of NC(=O)c1cccc(N)c1, the “activity change, negative = inhibition” value is reported as -7.79%. With CC(C)(C)NC(=O)[C@H]1CC[C@H]2[C@@H]3CC[C@H]4NC(=O)C=C[C@]4(C)[C@H]3CC[C@]12C the “activity change, negative = inhibition” value was 3.78%. In the case of COc1cc2ncnc(Nc3cccc(Cl)c3)c2cc1OC, the “activity change, negative = inhibition” value is reported as -11.2%.

Tested on: not listed separately
Assay: qHTS for differential inhibitors of proliferation of Plasmodium falciparum line 7G8 (AID 1815);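 further: parasite growth measured after three days of incubation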; further: potency means the concentration at half of the fitted maximal effect;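 on activity change, negative = inhibition: plate controls were vehicle wells for no effect and reference inhibitor wells for full effect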
Conditions: Plasmodium falciparum 7G8 proliferation inhibition; series mostly up to 28.7 µM; activity change, negative = inhibition: at the top concentration
With NC(=O)c1cccc(N)c1 the “activity change, negative = inhibition” value was -4.84%. With CC(C)(C)NC(=O)[C@H]1CC[C@H]2[C@@H]3CC[C@H]4NC(=O)C=C[C@]4(C)[C@H]3CC[C@]12C the Potency was 10 µM (active). With COc1cc2ncnc(Nc3cccc(Cl)c3)c2cc1OC the Potency was 8.91 µM (active). With Nc1nc(N)c2nc(CNc3ccc(C(=O)NC(CCC(=O)O)C(=O)O)cc3)cnc2n1 (stereo not drawn) the “activity change, negative = inhibition” value was -8.59%.
